# The campaign covered roughly 290,000 compounds. About 3,000 (1%) were called active. This is one part of a sample in which actives are shown more often than they occur. Rule as the data show it: active = inhibition mostly above about 36% (no sharp cut-off); inactive = mostly below about 34%.
# Test: inhibition of NOD1-driven NF-kB reporter – cell-based, luminescence, uHTS, primary screen (AID 1578);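 also: HEK-293T reporter cells stimulated with the NOD1 agonist gamma-tri-DAP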
# Details: NOD1-driven NF-kB luciferase reporter cells, at 4 µM, active compounds read high
row,SMILES,inhibition
1,Cc1cccc(N2C(=O)C3C4C=CC(CC4)C3C2=O)c1 (stereo not given),-21.6% (inactive)
2,O=c1c2cc(Br)ccc2nc(-c2ccccc2)n1O,6.1% (inactive)
3,CS(=O)(=O)c1nc(-c2ccc(Br)cc2)cc(-c2ccccc2)c1C#N,40.6% (inactive)
4,CCCCCCCSc1nnc(N)s1,5.6% (inactive)
5,S=c1[nH]cnc2scc(-c3ccccc3)c12,-0.1% (inactive)
6,CCC1CCCCN1S(=O)(=O)c1ccc(NC(=O)c2cccnc2)cc1 (stereo not given),30.5% (inactive)
7,N#C/C(=C(/O)CCl)c1nc2c(s1)CCc1ccccc1-2,78.6% (active)
8,COc1ccc(NC2CCCN(C(=O)CN3C(=O)c4ccccc4C3=O)C2)cc1OC (stereo not given),-24.8% (inactive)
9,COCCNC(=S)N(CCc1c(C)[nH]c2ccccc12)Cc1ccco1,-30.2% (inactive)
10,O=C(COC(=O)Cc1ccc(-c2ccccc2)cc1)NCc1ccc(F)cc1,-4.2% (inactive)
11,Cc1ccc(S(=O)(=O)N(CC(=O)Nc2cccnc2)c2cccc([N+](=O)[O-])c2)cc1,-14.2% (inactive)
12,CCN(CC)C(=S)SCC(=O)Nc1nc(-c2ccccc2)c(-c2ccccc2)o1,72.2% (active)
13,Cc1cc(C)nc(NC2=NCC(=O)N2CCc2c[nH]c3ccccc23)n1,-8.6% (inactive)
14,O=C(COC(=O)/C=C/C(=O)N1CCN(c2ccccc2)CC1)NCc1ccc(F)cc1,-5.2% (inactive)
15,COC(=O)c1c(C)oc(C)c1S(=O)(=O)NCc1ccc(OC)cc1,-3.5% (inactive)
16,COc1ccc(Nc2nc(C)nc3c2nnn3Cc2ccccc2)cc1OC,0% (inactive)
17,Cc1cc(C)nc(NC(=O)Cc2ccc([N+](=O)[O-])cc2)c1,-15.5% (inactive)
18,COc1ccc(CNC(=O)CN2CCN(c3cccc(C)c3C)CC2)cc1,-3.6% (inactive)
19,Cc1nn(C)cc1CN(C)Cc1c(C(=O)N(C)Cc2ccccc2)nc2ccccn12,-20.3% (inactive)
20,Cc1ccc(/C=C2/SC(=Nc3ccc(F)cc3)NC2=O)s1,-8.8% (inactive)
21,C/C(=N\NC(=O)c1nnn(-c2nonc2N)c1CN(C)c1ccccc1)c1cccs1,-19.9% (inactive)
22,Cc1cc(O)c(C(=O)/C=C/c2ccc(C(C)C)cc2)c(=O)o1,5.9% (inactive)

row,SMILES,inhibition
1,Nn1cnnc1N/N=C/c1ccc(Cl)cc1Cl,-3.2% (inactive)
2,COC(=O)Nc1ccc(N2CCOCC2)c(S(=O)(=O)N2CCOCC2)c1,-18% (inactive)
3,Cc1cc(=O)[nH]c(SCC(=O)Nc2ccc(Br)cc2)c1C#N,67.2% (active)
4,Cc1cccc2nc(CSc3nc4[nH]ncc4c(=O)n3-c3ccccc3Cl)cc(=O)n12,6.5% (inactive)
5,Cc1cc(/C=N/Nc2ccc([N+](=O)[O-])cn2)c(C)n1-c1ccccc1,-31.3% (inactive)
6,COc1ccc(Nc2nc(-c3ccc(OC)cc3)cs2)cc1,-34.6% (inactive)
7,CC(C)(CO)N=Cc1c(O)[nH]c2ccccc12,-14.8% (inactive)
8,Cc1cc(O)c(C(=O)/C=C/c2ccccc2)c(=O)o1,0.7% (inactive)
9,O=C(NCc1cccnc1)c1ccc(-c2cc(Cl)ccc2Cl)o1,42.3% (inactive)
10,CCN(CC(=O)NC1CCS(=O)(=O)C1)S(=O)(=O)c1ccc(F)cc1 (stereo not given),25.9% (inactive)
11,O=C1c2ccccc2-c2onc3ccc(Oc4ccccc4)c1c23,86.3% (active)
12,O=C(N/N=C/c1ccccn1)c1ccc([N+](=O)[O-])cc1,67.9% (active)
13,CC(NC(=O)c1ccc2nc[nH]c2c1)c1ccccc1 (stereo not given),-33.6% (inactive)
14,O=C(NCc1cn2ccccc2n1)c1ccc(Br)o1,-10.7% (inactive)
15,CC1CCc2cc(F)ccc2N1C(=O)CCC(=O)O (stereo not given),-29.7% (inactive)
16,CN(C(=O)CCl)C1CCCc2ccccc21 (stereo not given),55.5% (active)
17,Cc1ccc(S(=O)(=O)Nc2ccc3nc(C)sc3c2)cc1,32.2% (inactive)
18,O=C(NNS(=O)(=O)c1ccc(F)cc1)C1CC(c2cccnc2)=NO1 (stereo not given),51% (active)
19,COc1cccc2cc(C(=O)NCc3ccc(Cl)cc3)c(=N)oc12,85.8% (active)
20,O=C(CSc1ncnc2c1oc1ccccc12)NCc1ccc(F)cc1,19.3% (inactive)
21,FC(F)(F)c1cnc(Sc2nnc(-c3cccs3)n2CC2CCCO2)c(Cl)c1 (stereo not given),-14.9% (inactive)
22,C(=N\Nc1ccccn1)/c1ccc2c(c1)OCCO2,-30.1% (inactive)

row,SMILES,inhibition
1,O=C(Nc1cccc(S(=O)(=O)C(F)F)c1)c1ccc(Cl)c(S(=O)(=O)N2CCOCC2)c1,4.5% (inactive)
2,CC(=O)NC(C)c1ccc(Cl)c(Cl)c1 (stereo not given),-19.4% (inactive)
3,Cc1cc(/C=N/Nc2nc(N)ncc2[N+](=O)[O-])c(C)n1-c1cccc(C(F)(F)F)c1,-14.7% (inactive)
4,CCOC(=O)c1cnn(-c2ccc(C(F)(F)F)cn2)c1N,-92.9% (inactive)
5,Cc1ccc(S(=O)(=O)Nc2ccccc2-c2ccccc2)cc1,18.4% (inactive)
6,O=c1[nH]c(/C(Cl)=C/c2c(F)cccc2Cl)nc2cc(Cl)ccc12,25.9% (inactive)
7,O=C(c1cccc(Oc2ccc([N+](=O)[O-])cc2Cl)c1)N1CCOCC1,-7.9% (inactive)
8,CCC1C/C(=C\c2cccnc2)C(=O)/C(=C/c2cccnc2)C1 (stereo not given),103% (active)
9,Cc1nc([N+](=O)[O-])c(Br)n1CC(=O)c1ccccc1,28.9% (inactive)
10,O=[N+]([O-])c1cc(Cl)c2cccnc2c1O,-7.9% (inactive)
11,O=S1(=O)CCC(S(=O)(=O)N2CCCCCC2)C1 (stereo not given),98.1% (active)
12,O=C1Cc2ccccc2C(=O)N1c1ccc(F)cc1Cl,-16.4% (inactive)
13,CN1/C(=C\C(=S)NC(=O)c2ccccc2Cl)C(C)(C)c2ccccc21,-48.3% (inactive)
14,O=C1/C(=C\c2ccc(O)cc2)SC(=S)N1Cc1ccccc1,-9.6% (inactive)
15,N#Cc1cc(Cl)c(NCC2CCCO2)cc1C#N (stereo not given),83.4% (active)
16,COc1cccc(C(=O)NCCCNC(=O)c2cccc(OC)c2)c1,-4.9% (inactive)
17,COc1ccc(CNc2cccc3[nH]c(C(F)(F)F)nc23)cc1,6% (inactive)
18,O=C(O)c1ccc(S(=O)(=O)c2ccc3c(c2)C(=O)N(c2ccc(Br)cc2)C3=O)cc1,-8.2% (inactive)
19,COc1ccc(CCNc2oc(COc3ccccc3F)nc2C#N)cc1OC,21.4% (inactive)
20,Cc1ccsc1/C=N/NC(=O)c1cc(-c2ccncc2)nc2ccccc12,69.5% (active)
21,CSc1ccccc1NC(=O)C1=CC(c2cccs2)=NS(=O)(=O)N1C,3.3% (inactive)

# Source: PubChem BioAssay AID1578 (Sanford-Burnham Center for Chemical Genomics, 2009)
